In PubChem BioAssay (Tox21):
Results filed as inconclusive are left out. Calls of active or inactive are those of the source. Unless noted, calls come from the whole dose curve; as a rule, active = well fitted curve in the direction sought with a large enough effect in the repeat runs; inconclusive = weak or mixed curves; inactive = no such curve, though single readings can be large; an effect the other way counts as inactive or inconclusive.

Columns and labels:
[1] = qHTS RealTime-Glo MT Cell Viability Assay in HEK293 cells - 0 hour (AID 1224880); note: top concentration of the series differs between compounds; nearly all actives have a fitted effect of over 45% in size
Outline: (§1)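 Luminescence, which tracks viable cell number through reduction of the prosubstrate to a NanoLuc substrate, was read over continuous 37 C culture. Cells (600/well) were premixed with reagent and rested 5 h before 23 nL of compound in DMSO was pinned.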

[2] = A CellTox Green Cytotoxicity Assay to monitor cytotoxicity in HEK293 cells - 32 hour (AID 1224881); note: nearly all actives have a fitted effect of over 40% in size
Outline: (§2)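 Fluorescence from a DNA-binding dye excluded by viable cells was measured repeatedly in the same HEK293 wells (600 cells/well) during continuous compound exposure at 37 C. Each assay gives one read point: 0, 8, 16, 24, 32 or 40 h.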

[3] = A CellTox Green Cytotoxicity Assay to monitor cytotoxicity in HepG2 cells - 0 hour (AID 1224882); note: nearly all actives have a fitted effect of over 35% in size
Outline: (§3)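 Real-time cytotoxicity: fluorescence of a cell-impermeant cyanine dye binding DNA of dead HepG2 cells, measured repeatedly (0–40 h) during compound exposure at 37 C. Cells seeded 600/well with reagent, dosed after 5 h.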

[4] = A CellTox Green Cytotoxicity Assay to monitor cytotoxicity in HepG2 cells - 32 hour (AID 1224883); note: nearly all actives have a fitted effect of over 50% in size
Outline: as §3

[5] = A CellTox Green Cytotoxicity Assay to monitor cytotoxicity in HEK293 cells - 8 hour (AID 1224884); note: nearly all actives have a fitted effect of over 35% in size
Outline: as §2

[6] = qHTS RealTime-Glo MT Cell Viability Assay in HepG2 cells - 16 hour (AID 1224885); note: nearly all actives have a fitted effect of over 50% in size
Outline: (§4)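 Real-time, nonlytic viability: 600 HepG2 cells/well mixed with NanoLuc enzyme plus prosubstrate; 5 h settle, compound (DMSO) added by pintool; luminescence monitored over 40 h at 37 C.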

[7] = qHTS RealTime-Glo MT Cell Viability Assay in HEK293 cells - 24 hour (AID 1224886); note: top concentration of the series differs between compounds; nearly all actives have a fitted effect of over 50% in size
Outline: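 Cells + reagent dispensed (600 cells/well, HEK293) → 5 h at 37 C/5% CO2 → 23 nL compound in DMSO pinned → 40 h at 37 C → luminescence read at 0, 8, 16, 24, 32, 40 h.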

[8] = qHTS RealTime-Glo MT Cell Viability Assay in HEK293 cells - 8 hour (AID 1224887); note: top concentration of the series differs between compounds; nearly all actives have a fitted effect of over 50% in size
Outline: as §1

[9] = A CellTox Green Cytotoxicity Assay to monitor cytotoxicity in HEK293 cells - 16 hour (AID 1224888); note: nearly all actives have a fitted effect of over 35% in size
Outline: as §2

[10] = qHTS RealTime-Glo MT Cell Viability Assay in HepG2 cells - 0 hour (AID 1224889); note: nearly all actives have a fitted effect of over 50% in size
Outline: as §4

[11] = qHTS assay to identify small molecule antagonists of the estrogen receptor alpha (ER-alpha) signaling pathway using the BG1 cell line in the presence of 0.1 nM 17-beta-estradiol - cell viability counter screen (AID 1259241); note: nearly all actives have a fitted effect of over 40% in size
Outline: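 VM7Luc4E2 cells (endogenous full-length ER-alpha, 4xERE-luciferase), cultured 5 days in charcoal-stripped serum, exposed to compounds with 0.1 nM 17beta-estradiol (final) for 22 hr at 37C. Viability read in same wells as live-cell protease fluorescence after 30 min.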

[12] = molecular target: Androgen receptor (Homo sapiens) (UniProt P10275); assay: qHTS assay to identify small molecule antagonists of the androgen receptor (AR) signaling pathway using the MDA cell line in the presence of 0.5 nM R1881 (AID 1259243); note: nearly all actives have a fitted effect of over 50% in size
Androgen receptor (Homo sapiens), sequence (P10275 whole entry, looked up): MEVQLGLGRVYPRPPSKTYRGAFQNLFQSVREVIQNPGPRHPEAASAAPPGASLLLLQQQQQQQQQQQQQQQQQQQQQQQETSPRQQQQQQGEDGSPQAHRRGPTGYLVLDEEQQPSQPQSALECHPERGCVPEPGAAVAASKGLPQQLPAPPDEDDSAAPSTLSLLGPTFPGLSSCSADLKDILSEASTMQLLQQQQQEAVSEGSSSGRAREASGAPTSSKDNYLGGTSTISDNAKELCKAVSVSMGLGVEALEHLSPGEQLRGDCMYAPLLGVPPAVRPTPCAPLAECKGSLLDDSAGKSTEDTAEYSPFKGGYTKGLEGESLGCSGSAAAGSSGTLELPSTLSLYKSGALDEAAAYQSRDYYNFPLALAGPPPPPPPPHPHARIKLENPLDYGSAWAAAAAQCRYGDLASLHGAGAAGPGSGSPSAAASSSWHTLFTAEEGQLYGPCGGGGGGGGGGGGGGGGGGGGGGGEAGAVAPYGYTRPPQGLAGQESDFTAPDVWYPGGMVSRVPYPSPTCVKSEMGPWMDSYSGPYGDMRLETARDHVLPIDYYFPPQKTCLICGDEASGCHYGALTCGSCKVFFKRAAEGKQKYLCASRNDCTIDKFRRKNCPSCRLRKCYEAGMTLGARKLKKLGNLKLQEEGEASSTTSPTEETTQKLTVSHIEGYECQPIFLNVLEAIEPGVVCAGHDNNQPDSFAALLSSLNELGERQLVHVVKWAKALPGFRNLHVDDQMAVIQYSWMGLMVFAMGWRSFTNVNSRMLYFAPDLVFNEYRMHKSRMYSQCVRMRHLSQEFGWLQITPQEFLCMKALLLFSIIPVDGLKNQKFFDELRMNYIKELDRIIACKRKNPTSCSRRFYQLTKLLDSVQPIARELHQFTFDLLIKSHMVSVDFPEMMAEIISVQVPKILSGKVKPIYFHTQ
Outline: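 Luminescent reporter readout (ONE-Glo, 30 min, room temperature) after 16 hr co-treatment of MDA-kb2 cells with test compounds and 0.5 nM R1881 final, at 37C without CO2. The MMTV-driven luciferase responds to both AR and GR.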

[13] = qHTS assay to identify small molecule HDAC inhibitors (AID 1259364); note: top concentration of the series differs between compounds; nearly all actives have a fitted effect of over 45% in size
Outline: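 Luminescence read after 30 min room-temperature HDAC-Glo incubation measures cellular class I/II HDAC activity. Compounds were applied for 2 hr at 37 C to HCT-116 wild-type cells seeded the day before.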

[14] = qHTS assay to identify small molecule HDAC inhibitors - cell viability counter screen (AID 1259365)
Outline: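 Wild-type HCT-116 cells, 1,500/well, cultured overnight, then compound-treated 2 h at 37 C. Viability measured as ATP luminescence with CellTiter-Glo after 30 min at room temperature.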

[15] = qHTS assay to identify small molecule agonists of the sonic hedgehog signaling (Shh) pathway - cell viability counter screen (AID 1259366); note: nearly all actives have a fitted effect of over 50% in size
Outline: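 NIH/3T3-derived Gli1-Luc reporter cells, 2,000 per well, received compound after 4 h and were treated about 23 h at 37C. Viability measured in the same wells by CellTiter-Fluor fluorescence after 1 h.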

[16] = qHTS assay to identify small molecule antagonists of the sonic hedgehog signaling (Shh) pathway - cell viability counter screen (AID 1259367); note: nearly all actives have a fitted effect of over 55% in size
Outline: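 Fluorescence read-out (CellTiter-Fluor, 1 hr at 37C) taken after 23 hr compound treatment of 3T3 Gli1-Luc cells stimulated with conditioned medium. Cells were seeded at 2,000 per well and pre-incubated 4 hr.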

[17] = A CellTox Green Cytotoxicity Assay to monitor cytotoxicity in HepG2 cells - 8 hour (AID 1224890); note: nearly all actives have a fitted effect of over 45% in size
Outline: as §3

[18] = qHTS assay to identify small molecule antagonists of the androgen receptor (AR) signaling pathway using the MDA cell line in the presence of 0.5 nM R1881 - cell viability counter screen (AID 1259242); note: nearly all actives have a fitted effect of over 45% in size
Outline: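 Live-cell protease activity was measured by CellTiter-Fluor fluorescence after 30 min. Before that, MDA-kb2 MMTV-luciferase cells had 16 hr at 37C without CO2, exposed to test compounds and 0.5 nM R1881 final.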

[19] = molecular target: Estrogen receptor (Homo sapiens) (UniProt P03372); assay: qHTS assay to identify small molecule antagonists of the estrogen receptor alpha (ER-alpha) signaling pathway using the BG1 cell line in the presence of 0.1 nM 17-beta-estradiol (AID 1259244); note: nearly all actives have a fitted effect of over 50% in size
Estrogen receptor (Homo sapiens), sequence (P03372 whole entry, looked up): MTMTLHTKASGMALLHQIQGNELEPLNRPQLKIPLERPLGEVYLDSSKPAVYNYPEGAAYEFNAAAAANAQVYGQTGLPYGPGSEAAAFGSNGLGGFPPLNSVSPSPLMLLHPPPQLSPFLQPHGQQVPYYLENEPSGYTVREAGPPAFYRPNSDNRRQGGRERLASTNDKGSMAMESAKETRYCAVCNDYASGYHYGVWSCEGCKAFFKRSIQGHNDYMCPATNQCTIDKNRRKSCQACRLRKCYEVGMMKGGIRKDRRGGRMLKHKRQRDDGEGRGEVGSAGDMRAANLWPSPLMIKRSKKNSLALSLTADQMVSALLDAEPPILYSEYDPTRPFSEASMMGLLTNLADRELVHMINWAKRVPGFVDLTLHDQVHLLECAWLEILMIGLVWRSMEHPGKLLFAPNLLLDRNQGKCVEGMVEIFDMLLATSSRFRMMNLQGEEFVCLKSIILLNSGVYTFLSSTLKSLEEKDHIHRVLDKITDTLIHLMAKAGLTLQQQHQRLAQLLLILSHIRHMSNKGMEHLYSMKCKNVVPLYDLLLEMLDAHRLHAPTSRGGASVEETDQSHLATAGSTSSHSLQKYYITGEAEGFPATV
Outline: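 Luciferase luminescence (ONE-Glo, 30 min at room temperature) was read after 22 hr at 37C exposure to compounds plus 17beta-estradiol at 0.1 nM final. Cells were VM7Luc4E2 with endogenous ER-alpha and an ERE-driven luciferase, pre-cultured 5 days in hormone-depleted medium.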

[20] = qHTS assay to identify small molecule phospholipidosis (PLD) inducers (AID 1259344; active = well fitted curve in the direction sought with a large enough effect; an effect the other way counts as inactive or inconclusive)
Outline: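 Read-out is LipidTOX Red fluorescence (ex 595/em 615) imaged in HepG2 cells after 24 h compound exposure at 37 C, with Hoechst nuclear counterstain (ex 352/em 461) allowing per-cell normalisation.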
% is set by controls: 0 for no effect and ±100 for the full control effect.

C=C(C)C(=O)OCCN(CC)CC
inactive: Potency [1] | Potency [2] | outcome [3] | Potency [4] | Potency [5] | outcome [6] | Potency [7] | Potency [8] | outcome [9] | Potency [10] | Potency [11] | Potency [12] | Potency [13] | outcome [14] | Potency [15] | Potency [16]

O=C1CCCC(=O)O1
inactive: Potency [1] | Potency [2] | outcome [3] | Potency [4] | Potency [5] | outcome [6] | Potency [7] | outcome [9] | Potency [10] | outcome [17] | Potency [11] | outcome [18] | Potency [19] | Potency [13] | outcome [14] | Potency [15] | Potency [16]

COC(=O)C1CC(=O)C(C(=O)OC)CC1=O (centres undefined)
inactive: activity change, negative = cytotoxicity [1] 2.08% [at 6.97 µM] | cytotoxicity increase [2] 0.949% [at 6.97 µM] | cytotoxicity [3] -5.98% [at 6.97 µM] | cytotoxicity increase [4] -7.66% [at 6.97 µM] | cytotoxicity increase [5] 10.4% [at 6.97 µM] | activity change, negative = cytotoxic [6] -8.58% [at 6.97 µM] | activity change, negative = cytotoxicity [7] 0.682% [at 6.97 µM] | activity change, negative = cytotoxicity [8] 5.57% [at 6.97 µM] | activity change [9] 2.56% [at 6.97 µM] | activity change, negative = cytotoxicity [10] -20.4% [at 6.97 µM] | activity change, negative = cytotoxicity [11] 7.13% [at 8.39 µM] | viability change, negative = cytotoxic [18] 1.05% [at 8.39 µM] | activity change, negative = inhibition [13] -0.18% [at 8.39 µM] | activity change, negative = cytotoxicity [14] 0.106% [at 8.39 µM] | viability change, negative = cytotoxic [15] 11.2% [at 8.39 µM] | viability change, negative = cytotoxic [16] 1.71% [at 8.39 µM]

Nc1ccc(S(=O)(=O)Nc2ccc(Cl)nn2)cc1
inactive: Potency [1] | Potency [2] | outcome [3] | Potency [4] | Potency [5] | outcome [6] | Potency [7] | Potency [8] | outcome [9] | Potency [11] | outcome [18] | Potency [12] | Potency [19] | outcome [20] | Potency [13] | outcome [14] | Potency [15] | Potency [16]

CC(N)C(=O)OC(C)(C)Cc1ccc(Cl)cc1 (centres undefined)
inactive: Potency [1] | Potency [2] | outcome [3] | Potency [4] | Potency [5] | outcome [6] | Potency [7] | Potency [8] | outcome [9] | outcome [17] | Potency [11] | outcome [18] | Potency [19] | Potency [13] | outcome [14] | Potency [15] | Potency [16]

O=C1c2ccccc2C(=O)N1CCl
inactive: Potency [1] | Potency [2] | outcome [3] | Potency [4] | Potency [5] | outcome [6] | Potency [7] | Potency [8] | outcome [9] | outcome [17] | Potency [11] | outcome [18] | Potency [12] | Potency [19] | Potency [13] | outcome [14] | Potency [15] | Potency [16]

CCC(CC)CO
inactive: Potency [1] | Potency [2] | outcome [3] | Potency [4] | Potency [5] | outcome [6] | Potency [7] | Potency [8] | outcome [9] | Potency [11] | outcome [18] | Potency [12] | Potency [19] | Potency [13] | outcome [14] | Potency [15] | Potency [16]
